# A selection: hits, their analogues and other compounds. The true share with any hit is near 4.5%.
# Jurkat NFkB inh: lowers PMA/ionomycin-induced NF-kB signal in Jurkat cells; inhibition, % at 4 µM; PMA/ionomycin-induced NF-kB luciferase reporter, luminescence; 330,000 compounds, 0.53% hits; in the data active = inhibition above about 50%
# CSC inhib: blocks cancer stem cells; 300,000 compounds, 1.1% hits; inhibition, % at 7.5 µM; AID 2717; cancer stem cell-like cells viability, luminescence; in the data active = inhibition above about 75%; tested in HMLE shEcad cells
# 697 NFkB inh: lowers PMA/ionomycin-induced NF-kB signal in 697 B cells; 330,000 compounds, 0.33% hits; 697 B-cell NF-kB luciferase reporter, 16 h; inhibition, % at 4 µM; AID 435022; in the data active = inhibition above about 35%
# Mdm2-MdmX inh: human Mdm2/MdmX binding inhibition; SaOS-2 split-luciferase Mdm2/MdmX complementation, luminescence; inhibition, % at 8 µM; 330,000 compounds, 3% hits; AID 485346;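 active = inhibition of at least 50% at 8 µM in the primary screen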
# Gli-Sufu block: antagonists of Gli-Sufu signaling; Sufu-KO-LIGHT fibroblasts, Gli luciferase reporter luminescence; inhibition, % at 5 µM; 340,000 compounds, 0.74% hits; AID 588413;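 active = inhibition above about 55%, limit read from the data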;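 note: 0% = DMSO-treated cells and 100% = wells with medium but no cells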
# aSyn UTR inh: MLPCN primary screen, SNCA 5' untranslated region | AID 1813 | alpha-synuclein 5'UTR reporter, inhibitor activity | inhibition, % (tested at 7.5 µM) | 300,000 compounds, 0.82% hits; in the data active = inhibition above about 60%;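 note: H4 neuroglioblastoma cells stably carrying SNCA 5'UTR luciferase fusion; 0% = DMSO wells and 100% = positive control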
# Mdm2-MdmX conf: human Mdm2/MdmX binding inhibition, confirmed. shares compounds with Mdm2-MdmX inh. luminescent assay. inhibition, % at 8 µM. 10,000 compounds, 55% hits. AID 489028; in the data active = inhibition above about 40%
# Full FLuc ctr: inhibits full-length luciferase, flagging false Mdm2/MdmX hits. AID 504607. shares compounds with Mdm2-MdmX inh. inhibition, % at 8 µM. SaOS-2 full-length luciferase counterscreen, luminescence. 6,200 compounds, 77% hits;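 active = mean inhibition at 8 µM reaching about 37%, which flags the compound as non-specific, limit read from the data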;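 note: p53-null SaOS-2 cells with luciferase driven by a doxycycline-inducible promoter; compound on cells about two nights before reading with doxycycline added after day one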
# Active calls of the source: *; x = not tested or not shown.
SMILES,Jurkat NFkB inh,CSC inhib,697 NFkB inh,Mdm2-MdmX inh,Gli-Sufu block,aSyn UTR inh,Mdm2-MdmX conf,Full FLuc ctr
CC(C)(C)[C@H]1COC(=O)CCCC/C=C\C[C@H](CC(=O)N(CCO)Cc2ccccc2)C(=O)N1,-7.9,x,-1.1,-6.4,-1.3,x,x,x
COc1ccc(C2c3ccc4ccccc4c3Oc3ncn(CCCO)c(=N)c32)cc1 (stereo not drawn),3.4,5.6,-17.8,92.6*,4.5,-33.5,30.1,x
CCC(CO)NCC(O)COCc1ccc2c(c1)OCO2 (stereo not drawn),-5.2,-11.3,0.2,-0.9,-4.4,-6.9,x,x
Cc1ccc(C(=O)N2CCN(c3ccccn3)CC2)cc1Cl,-27.3,1.2,-26.2,-2.5,4.6,-8.6,x,x
O=C(N/N=C/c1cc(Br)cc(Br)c1O)c1cccc(S(=O)(=O)N2CCOCC2)c1,-2.5,20.0,-9.0,59.2*,-2.0,9.3,59.5*,29.6
Cc1c(/C=N/N=C2\CCC3C4CCc5cc(O)ccc5C4CCC23C)cnn1C (stereo not drawn),8.4,-4.3,-9.4,24.4,-1.3,-2.6,x,x
CCOc1ccccc1NC(=O)c1nc(S(=O)(=O)Cc2cccc(C)c2)ncc1Cl,15.8,91.4*,-74.8,100.2*,21.5,88.0*,75.7*,55.2*
Cc1cccc(N(Cc2cc(=O)[nH]c3ccccc23)C(=O)CCl)c1,6.7,104.7*,-55.2,100.3*,9.5,2.5,100.2*,56.1*
O=C(Cc1ccccc1)NCCS(=O)(=O)N1CCN(c2ccccc2)CC1,4.5,x,-2.5,14.7,-4.5,10.7,x,x
CC1=C(C(=O)OC2CCCCCCC2)C(c2cc3c(cc2Br)OCO3)CC(=O)N1 (stereo not drawn),7.1,117.7*,-7.4,77.9*,9.3,5.7,27.6,x
Cc1cccc(N2CCN(S(=O)(=O)c3ccc4c(c3)n(C)c(=O)c(=O)n4C)CC2C)c1 (stereo not drawn),5.1,4.5,18.6,67.8*,-4.7,8.6,-24.2,x
COc1ccc(/C=C2\SC(=S)N(CCC(=O)NCCc3ccc(O)cc3)C2=O)cc1,11.8,-5.0,17.9,78.6*,4.2,17.2,71.1*,27.4
CCOc1ccc(C(CC(=O)O)NC(=O)C(c2ccccc2)c2ccccc2)cc1OC (stereo not drawn),-0.3,-11.6,8.5,-11.4,-7.4,x,x,x
COCCN1CCN(C(=O)c2cc(COc3cc(C)ccc3C)on2)CC1,-55.6,-6.0,-99.0,-68.7,-3.9,-127.0,x,x
Cn1cccc1-c1cc(C(=O)N/N=C/c2ccccc2Cl)[nH]n1,-48.3,-11.4,-44.0,-9.8,-21.8,-0.6,x,x
Cc1ccc(C(C)C)c(OCC(=O)Nc2sc3c(c2C#N)CC(C)(C)NC3(C)C)c1,7.7,65.2,-13.0,59.0*,11.2,22.4,30.7,81.2*
Cc1ccc(-n2c(COc3c(C)cccc3C)nnc2SCC(=O)Nc2nccs2)cc1,7.8,-3.5,8.7,-27.0,7.6,0.0,x,x
C=CCNC(=O)C1CC(=O)N(c2ccc(OCC(=O)Nc3ccc(Cl)c(C(F)(F)F)c3)cc2)C1 (stereo not drawn),19.3,-8.3,0.6,78.3*,10.5,24.5,11.9,x
CCc1cc2c3c(c1)C1(C(=O)N3C(C)(C)C=C2C)C(C#N)=C(N)Oc2[nH]c(=O)[nH]c(=O)c21 (stereo not drawn),22.3,-8.0,5.1,56.9*,-0.2,0.7,41.5*,81.2*
COc1ccc(NC(=O)c2cc3c(CO)cnc(C)c3oc2=Nc2cccc(F)c2)c(OC)c1,10.5,17.4,-8.3,72.1*,-10.2,-19.1,74.5*,27.9
Brc1c(OCCOCCn2cncn2)ccc2ccccc12,-21.5,2.7,-10.5,-17.7,-9.6,-41.7,x,x
CC(=O)Nc1nonc1-c1nc2ccccc2n1CCC(C)C,17.9,-7.2,2.6,55.7*,x,9.2,49.7*,44.8*
Cc1nnc(SCC(=O)N2CCN(c3ccccc3)CC2)n(N)c1=O,-0.7,4.1,3.3,-6.1,19.1,-9.6,x,x
CCC(=O)Nc1nonc1-c1nc2ccccc2n1Cc1cccc2ccccc12,43.8,70.1,-6.5,64.0*,19.1,67.3*,69.8*,109.3*
CCOCc1c(C(=O)OCC(=O)Nc2ccc(C)c(S(=O)(=O)N(C)C)c2)oc2ccccc12,-7.9,3.2,-0.9,-7.0,-16.2,20.7,x,x
CCn1c(P(C)(=O)O)nc2cc(NC(=O)c3ccccc3Cl)ccc21,-5.6,-9.0,-5.3,-1.2,-30.7,25.2,x,x
CC(C)n1nnc(-c2ccc(OCc3ccccc3F)cc2)n1,-87.6,11.2,-98.2,-104.2,-71.0,-99.7,x,x
